# D2 PAM-1: Beta-Arrestin HTS for Positive Allosteric Modulators of the Human D2 Dopamine Receptor: Potentiators. D(2) dopamine receptor (Homo sapiens), P14416. DiscoveRx D2 beta-arrestin cells, luminescence, 90 min; 100% = 57 uM dopamine signal. potentiation, % (concentration not given with the values). 360,000 compounds, 0.23% hits; in the data active means potentiation above about 50%; inconclusive means mostly about 30% to 49%
#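 D2 cells co-treated with compound plus 50 nM dopamine (EC20) for 90 min at 37 deg C to detect potentiation. Beta-arrestin recruitment was read as enzyme-fragment luminescence after 1 h at ambient temperature. Full response was set by 57 uM dopamine.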
# D2 ag-1: Beta-Arrestin HTS for Positive Allosteric Modulators of the Human D2 Dopamine Receptor: Agonists; D(2) dopamine receptor (Homo sapiens), P14416; 360,000 compounds, 0.084% hits; DiscoveRx PathHunter D2 beta-arrestin, luminescence, 90 min; 100% = 57 uM dopamine signal; activation, % (no concentration beside the values); in the data active means activation above about 40%; inconclusive means between about 15% and that limit
#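 DiscoveRx PathHunter D2 beta-arrestin cells (2,100/well) attached overnight, then compound-stimulated 90 min at 37 C in HBSS/10 mM HEPES/0.1% Tween-20 buffer; beta-galactosidase complementation read by luminescence after 1 h at ambient temperature. Dopamine 57 uM final (EC100) as control.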
# D2 antagonist: HTS Assay for Allosteric Antagonists of the Human D2 Dopamine Receptor: Primary Screen for Antagonists | D(2) dopamine receptor (Homo sapiens), P14416 | HEK293 TREx D2 cells, calcium flux, dopamine EC80 | inhibition, % at 10 µM | 340,000 compounds, 2% hits; in the data active means inhibition above about 30%; inactive means below that, where a call was filed; further: 0% is about no effect
#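 Overnight-induced (tetracycline, 30 C) HEK293 T-REx cells carrying force-coupled D2 receive a no-wash calcium dye, then compound, then EC80 dopamine at 180 s; signals are read kinetically throughout.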
# D2 ag-2: HTS Assay for Allosteric Agonists of the Human D2 Dopamine Receptor: Primary Screen for Agonists. D(2) dopamine receptor (Homo sapiens), P14416. HEK293 T-REx D2 cells, calcium flux agonist mode. activation, % at 2 µM. 340,000 compounds, 0.53% hits;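 active means activation over 3 SD above normal in the single-dose calcium agonist read, cut at about 30% in these data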; further: 0% is about no effect
#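 Tetracycline-induced HEK293 Trex cells with D2 receptor force-coupled to calcium signaling, plated overnight at 30 C and loaded with no-wash calcium dye. Calcium flux read kinetically for 180 s after compound addition; responses flag agonists.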
# D2 PAM-2: HTS Assay for Positive Allosteric Modulators of the Human D2 Dopamine Receptor: Primary Screen for Potentiators | HEK293 T-REx D2, calcium flux, EC20 dopamine potentiation | potentiation, % at 10 µM | 340,000 compounds, 0.34% hits;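 active means potentiation over 3 SD above the plate norm, cut at about 30% in these data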; further: 0% is about no effect
#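 Potentiation of an EC20 dopamine calcium response measured kinetically over 180 s, after a preceding 180 s compound-only read flagging agonists. Cells: inducible Hek293 Trex D2 line, 4000/well, cultured overnight at 30 C before dye loading.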
# D3 arrestin ag: qHTS of D3 Dopamine Receptor Agonist: D3 Dopamine Receptor B-arrestin Agonist Confirmatory Assay | shares compounds with D2 ag-2 | 2,300 compounds, 4% hits | Potency, µM (series often up to 76.9 µM), for inactives: top-dose activation, most hits filed as activators | DiscoveRx D3 beta-arrestin cells, luminescence, 90 min;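 further: potency means the concentration at half of the fitted maximal effect; 100% = dopamine control response; nearly all actives have a fitted effect of over 70% in size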
# Target sequence (P35462 whole entry, looked up): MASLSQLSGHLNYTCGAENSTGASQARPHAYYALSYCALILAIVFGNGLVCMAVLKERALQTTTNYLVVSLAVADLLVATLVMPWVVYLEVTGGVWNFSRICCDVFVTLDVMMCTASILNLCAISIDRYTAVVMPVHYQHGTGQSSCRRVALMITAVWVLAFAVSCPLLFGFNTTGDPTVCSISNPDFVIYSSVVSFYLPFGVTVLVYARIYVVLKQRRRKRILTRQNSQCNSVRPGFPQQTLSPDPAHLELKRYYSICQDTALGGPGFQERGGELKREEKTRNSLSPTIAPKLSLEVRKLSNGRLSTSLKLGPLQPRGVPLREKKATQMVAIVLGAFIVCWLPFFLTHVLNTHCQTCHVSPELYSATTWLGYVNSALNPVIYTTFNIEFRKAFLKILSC
# D2 ag-3: qHTS of D3 Dopamine Receptor Agonist: D2 Dopamine Receptor B-arrestin Agonist Counterscreen. DiscoveRx PathHunter D2 beta-arrestin, luminescence, 90 min; response scale: percent relative to full dopamine signal. shares compounds with D2 ag-2. AID 720507, 2013. Potency, µM (titrated, usually from 76.9 µM), for inactives: at the highest dose activation, most hits filed as activators. 2,300 compounds, 5.9% hits; further: potency means the concentration at half of the fitted maximal effect; % of control where 0% means no effect; nearly all actives have a fitted effect of over 70% in size
# Active calls of the source: *; ? = inconclusive; / = no result shown. Sampled rows, rich in hits. Any-hit rate of the full collection: about 2.4%. Unless noted, the call rests on the fitted dose curve; in most records, active means well fitted activation curve with a large enough effect; inconclusive means small, poorly fitted or top-dose-only effect; inactive means flat fitted curve, though single readings scatter.
SMILES,D2 PAM-1,D2 ag-1,D2 antagonist,D2 ag-2,D2 PAM-2,D3 arrestin ag,D2 ag-3
COc1ccc(-n2ccnc(NCc3cccs3)c2=O)cc1OC,/,/,/,0,7,/,/
CCc1noc(C)c1C(=O)NNC(=O)COc1ccccc1C,-1,-2,24,1,-6,-6%,-5%
Cc1c(NC(=O)Nc2ccc(Br)cc2F)sc2nc3n(c(=O)c12)CCC(C)CC3 (stereo not given),/,/,/,0,-8,/,/
CC1(C)CC(=O)c2sc(NC(=O)c3cccs3)nc2C1,3,9,-7,52*,-17,?,15%
CCN(CC)c1ccc(NC(=O)CN2C(=O)c3cccnc3Sc3ccccc32)c(C)c1,/,/,/,/,-13,/,/
Cc1cc(N2CCN(Cc3ccccc3)CC2)n2nc(C)c(-c3ccccc3)c2n1,-8,-3,18,-1,-12,/,/
CC1CCCN(C(=O)CSc2nnc(-c3ccc(S(=O)(=O)N4CCOCC4)cc3)n2C)C1 (stereo not given),0,0,-5,-2,0,/,/
Cc1ccc(CNC(=O)CCCc2nnc3n(CC(C)C)c(=O)c4sccc4n23)cc1,/,/,/,0,2,/,/
Cc1ccc(S(=O)(=O)N2CCN(CCOc3ccccc3)CC2)cc1,-16,8,16,50*,-24,26%,10%
O=C(NCc1cccnc1)C(=O)NCC(c1ccco1)N1CCN(c2ccccc2F)CC1 (stereo not given),6,41*,-18,63*,-21,-4%,?
OC(CN1CCCCC1)Cn1c2ccccc2c2cc(Br)ccc21 (stereo not given),-10,7,80*,39*,-28,15%,-1%
CN(c1ccc(OCC(=O)N2CCOCC2)cc1)S(=O)(=O)c1ccc(F)cc1,3,-2,5,0,10,/,/
CCC(CO)Oc1cc(NCc2ccccc2)c2ncn(C(C)C)c2c1 (stereo not given),-16,6,/,/,/,/,/
COc1ccc(S(=O)(=O)NCCc2sc(-c3cccc(F)c3)nc2C)cc1,/,/,/,/,8,/,/
Cc1ccc(NC(=S)N2CCN(Cc3ccccc3)CC2)cc1,-9,2,-13,0,/,/,/
O=C(CCn1c(=O)oc2ccccc21)Nc1ccccc1,-12,5,1,1,-2,/,/
Cc1ccccc1OCC(=O)OCc1cc(=O)n2nc(C3CCCCC3)sc2n1,/,/,/,1,-3,/,/
O=C(COc1ccc(Cl)cc1Cl)NC(=O)NC1CCCC1,-10,1,5,-1,-4,/,/
CCCCN1CCc2c(c3ccccc3n2Cc2ccccc2)C1,-23,-1,-5,1,-25,/,/
CC1CCN(C(=O)CSc2nnc(-c3ccc(S(=O)(=O)N4CCOCC4)cc3)n2C)CC1,-8,-1,-17,0,53*,/,/
COc1ccccc1N(CC(=O)NCCSCc1ccc(C)cc1)S(=O)(=O)c1ccccc1,1,4,25,2,14,-3%,6%
OC(COCC1COc2ccccc2O1)CN1CCN(c2ccccc2F)CC1 (stereo not given),-10,7,84*,60*,-23,?,?
OC(CN1CCN(c2ccccc2)CC1)c1c[nH]c2ccccc12 (stereo not given),-11,-1,54*,30,-24,6%,8%
N/C(=N\OC(=O)c1ccc([N+](=O)[O-])cc1)c1ccc(Br)cc1,7,14,-15,0,4,/,/
N/C(=N\OC(=O)c1ccc(Cl)cc1)c1cccnc1,27,?,8,0,-10,/,/
SMILES,D2 PAM-1,D2 ag-1,D2 antagonist,D2 ag-2,D2 PAM-2,D3 arrestin ag,D2 ag-3
CCOC(=O)C(NCCc1ccccc1)(NC(=O)CC)C(F)(F)F (stereo not given),6,3,-8,2,-6,0%,1%
Cc1ccc(OCCn2cc(C(=O)C3CCCCC3)c3ccccc32)cc1,/,/,/,2,6,/,/
C/C(O)=c1/ccc2cccc3nc(C)nc1c23,26,6,-2,7,5,?,21%
O=C(NCc1cccnc1)C(=O)NCC(c1ccco1)N1CCN(c2ccccc2)CC1 (stereo not given),8,?,19,32*,-8,?,?
CCCC(O)c1nc2ccccc2n1CCCOc1ccc(Cl)cc1 (stereo not given),/,/,/,0,-1,/,/
O=C(CCN1CCN(CCO)CC1)Nc1ccc(OCc2ccccc2)cc1,1,-1,14,-1,15,/,/
CSc1ccccc1NC(=O)C1C2CCC(C2)C1C(=O)O (stereo not given),-5,-4,-3,27,-3,-11%,-4%
COc1ccc(S(=O)(=O)N2CCCC2CNC(=O)C(=O)NC2CCCCCC2)cc1 (stereo not given),19,4,20,31*,-3,8%,?
Cc1cccc(N2CCN(C(=O)CCNS(=O)(=O)c3ccc4c(c3)oc(=O)n4C)CC2)c1C,5,4,-7,45*,-17,11%,25%
O=C(O)c1ccc(/C=N/n2cc(-c3ccccc3)[nH]c2=S)cc1,-18,-6,-3,-1,-5,/,/
CC1CCCN(CCCNS(=O)(=O)c2cc(Br)cc3c2N(C(=O)C2CC2)CC3)C1 (stereo not given),-13,5,/,/,/,/,/
CC(OC(=O)c1nc(Cl)ccc1Cl)C(=O)NC1CCCCC1C (stereo not given),-5,15,6,0,-7,-4%,-1%
O=C(Cn1cc(SCc2ccc(F)cc2)c2ccccc21)N1CCCCCC1,/,/,/,0,2,/,/
CC1CCN(Cc2c(C(=O)N/N=C/c3cc(Br)ccc3O)nnn2-c2nonc2N)CC1,-3,-4,8,2,6,/,/
Cc1ccc(-c2[nH]ncc2CN2CCN(C(=O)c3cccs3)CC2)cc1C,-15,6,66*,77*,-32,?,21%
O=C(CCn1cccn1)NCc1ccc(Cl)cc1,/,/,/,0,-7,/,/

# Screening results as filed in PubChem BioAssay.
